Experimental data from PubChem BioAssay AID1159580 (chemical genetic matrix, 2015).
About 2,000 (36%) of roughly 5,500 compounds were called active. Inconclusive results (about 18%) are left out. Some of the results follow. Unmarked numbers belong to inactive results. Cut-off read from the data, not from the text of the source: active = normalized growth mostly below about 0.91 (no sharp cut-off); inconclusive = no clear call, values can overlap the other calls; inactive = mostly above about 0.92.

Assay: chemical genetic growth profiling, strain panel (AID 1159580);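 note: tested at 20 µM; growth read once vehicle control cultures reached saturation at 30 °C; 1 = growth at the plate median or of vehicle wells; lower values mean less growth of the strain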
Settings: S. cerevisiae deletion strains, growth OD

Compound: CC1c2cccc(O)c2C(O)=C2C(=O)C3(O)C(O)=C(C(N)=O)C(=O)C(N(C)C)C3C(O)C21 (centres undefined)
- normalized growth (locus YAL040C, strain CLN3, active compounds read low): 0.944
- normalized growth (locus YCL061C, strain MRC1 (second series), active compounds read low): 0.966
- normalized growth (locus YDR150W, strain NUM1, active compounds read low): 0.983
- normalized growth (locus YDR363W, strain ESC2, active compounds read low): 0.936
- normalized growth (locus YER002W, strain NOP16, active compounds read low): 0.989
- normalized growth (locus YGR229C, strain SMI1, active compounds read low): 0.835 (active)
- normalized growth (locus YJR075W, strain HOC1, active compounds read low): 0.971
- normalized growth (locus YMR263W, strain SAP30, active compounds read low): 0.986
- normalized growth (locus YNL153C, strain GIM3, active compounds read low): 0.891
- normalized growth (locus YNL175C, strain NOP13, active compounds read low): 0.993
- normalized growth (locus YNL197C, strain WHI3, active compounds read low): 1.02
- normalized growth (locus YNL224C, strain SQS1, active compounds read low): 0.989
- normalized growth (locus YOR083W, strain WHI5 (second series), active compounds read low): 0.977
- normalized growth (locus YPL241C, strain CIN2, active compounds read low): 0.974
